Most compounds without a hit are left out; they make up all but 1.6% or so of the library.
KCNQ2 inh: inhibitors of rat KCNQ2 potassium channel | B-score at 10 µM | CHO-K1 KCNQ2, FluxOR thallium flux, 20 min; stronger effect = lower value | 1.1% of 310,000 active;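 active = fluorescence ratio B-score at most minus 3 library SDs, with starting brightness B-score within 2 library SDs, cut at about -5.5 in these data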
Target sequence (O88943 whole entry, looked up): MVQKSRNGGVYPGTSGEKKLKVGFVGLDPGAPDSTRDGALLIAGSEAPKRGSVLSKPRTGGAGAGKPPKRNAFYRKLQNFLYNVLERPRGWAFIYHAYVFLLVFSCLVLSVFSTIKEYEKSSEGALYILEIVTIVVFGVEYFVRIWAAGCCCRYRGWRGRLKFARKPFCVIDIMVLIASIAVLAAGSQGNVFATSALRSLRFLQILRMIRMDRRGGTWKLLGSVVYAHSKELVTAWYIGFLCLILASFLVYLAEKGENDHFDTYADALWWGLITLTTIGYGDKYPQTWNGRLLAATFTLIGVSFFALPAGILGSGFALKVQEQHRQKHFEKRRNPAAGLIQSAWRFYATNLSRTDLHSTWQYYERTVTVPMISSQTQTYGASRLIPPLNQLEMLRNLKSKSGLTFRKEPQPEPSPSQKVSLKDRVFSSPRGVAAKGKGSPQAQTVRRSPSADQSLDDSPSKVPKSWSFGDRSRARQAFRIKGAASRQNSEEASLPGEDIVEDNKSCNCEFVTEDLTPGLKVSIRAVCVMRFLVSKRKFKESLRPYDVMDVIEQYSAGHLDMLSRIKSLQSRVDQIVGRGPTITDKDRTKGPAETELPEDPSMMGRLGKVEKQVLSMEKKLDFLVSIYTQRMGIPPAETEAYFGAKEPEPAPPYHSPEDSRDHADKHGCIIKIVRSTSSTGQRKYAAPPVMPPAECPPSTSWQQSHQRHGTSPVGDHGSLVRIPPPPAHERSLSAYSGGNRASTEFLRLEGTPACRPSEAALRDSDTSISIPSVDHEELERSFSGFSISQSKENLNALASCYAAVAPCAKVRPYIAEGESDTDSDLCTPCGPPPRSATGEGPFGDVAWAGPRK
KCNQ2 pot: potentiators of rat KCNQ2 potassium channel; B-score at 10 µM; 0.54% of 310,000 active; O88943; CHO-K1 KCNQ2, FluxOR thallium flux fluorescence; stronger effect = higher value;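 active = fluorescence ratio B-score at least 3 SD of library B-scores, with initial fluorescence B-score within 3 of them, cut at about 5.3 in these data; same plate scores as AID 2156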;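 also: B-score of peak minus minimum over baseline fluorescence ratio after K+ and Tl+ stimulus; positive B-score means potentiation of KCNQ2 with more thallium influx and brighter signal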
KCNQ2 block conf: confirmation of rat KCNQ2 potassium channel inhibitors; activity change, negative = inhibition, % at 10 µM; shares compounds with KCNQ2 inh; 57% of 1,000 active; KCNQ2-expressing cells, thallium flux, inhibition; stronger effect = lower value
KCNQ1 spec: selectivity of KCNQ2 inhibitors against human KCNQ1 | shares compounds with KCNQ2 inh | KCNQ1-expressing cells, FluxOR thallium flux fluorescence; stronger effect = lower value | activity change, negative = inhibition, % at 10 µM | 15% of 1,000 active | AID 493026;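 active = activity change at least 3 SD of negative controls below their mean in both duplicate wells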;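 also: CHO cells stably transfected with KCNQ1 and depolarized by potassium stimulus; peak minus minimum fluorescence over baseline after thallium addition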
CHO parental ctr: KCNQ2 inhibitor counter-screen hit in parental CHO cells; shares compounds with KCNQ2 inh; thallium flux counter-screen; stronger effect = lower value; activity change, % at 10 µM; 14% of 1,000 active
KCNQ2 patch conf: rat KCNQ2 inhibition confirmed by electrophysiology; shares compounds with KCNQ2 inh; KCNQ2-expressing cells, automated patch clamp current; AID 588531; calls only at 10 µM; 49% of 550 active
Large screens that a line does not name were inactive (follow-up assays come after a bar, where shown). Unless noted, no rule for the calls is given here.

Cc1ccc(S(=O)(=O)Nc2ccc(N=Nc3ccc(O)cc3)cc2)cc1	KCNQ2 inh -8.69 | KCNQ2 block conf inactive | KCNQ1 spec inactive | CHO parental ctr inactive
CCOC(=O)C1=NN(C(=O)c2ccco2)C2(CC2)C1	none
CCOC(=O)C1=NOC2C3CC(C12)C1C(=O)N(CCc2ccc(OC)c(OC)c2)C(=O)C31 (centres undefined)	none (no result: KCNQ2 pot)
COc1ccccc1NC(=O)/C(=C\c1cccnc1)NC(=O)c1ccc(C)cc1	none
CCc1nc2ccccc2c(C(=O)Nc2cccc(C)c2)c1C	none (no result: KCNQ2 pot)
CCNC(=S)N/N=C1\C(=O)c2cccc3cccc1c23	none
O=C(COc1ccc(Cl)cc1Cl)NCCCCc1ccccc1	KCNQ2 inh -7.8 | KCNQ2 block conf inactive | KCNQ1 spec inactive | CHO parental ctr inactive
CNC(=O)N(O)C1N(/N=C/c2ccc(SC)cc2)C(=S)SC1(C)C (centres undefined)	none (no result: KCNQ2 pot)
Cc1ccc(Sc2c(C#N)c(-c3ccccc3)nn2C)cc1	KCNQ2 inh -8.49 | KCNQ2 block conf inactive | KCNQ1 spec inactive | CHO parental ctr inactive
O=C(COc1ccc(Br)cc1CNCCc1ccccc1)NCc1ccccc1	KCNQ2 inh -7.6 | KCNQ2 block conf -32% | KCNQ1 spec inactive | CHO parental ctr inactive | KCNQ2 patch conf active
O=C(Nc1cc(Cl)cc(Cl)c1)C(NCC1CCCO1)c1ccccc1 (centres undefined)	KCNQ2 inh -7.77 | KCNQ2 block conf inactive | KCNQ1 spec inactive | CHO parental ctr inactive
COC(=O)c1ccc(OCCN2CCCCCC2)cc1	none (no result: KCNQ2 pot)
CCc1ccc(C(=O)C(C)OC(=O)c2nn(C)c(=O)c3ccccc23)cc1 (centres undefined)	none
NNC(=O)c1cccn(Cc2cccc(C(F)(F)F)c2)c1=O	none (no result: KCNQ2 pot)
CCOC(=O)C1(CCCc2ccccc2)CCN(S(=O)(=O)N(C)C)CC1	none
COc1ccc(C2CC(c3cccs3)=NN2S(C)(=O)=O)cc1 (centres undefined)	none
O=C(NCC(c1ccco1)N1CCc2ccccc2C1)C(=O)Nc1ccc(F)cc1F (centres undefined)	KCNQ2 inh -6.7 | KCNQ2 block conf -26% | KCNQ1 spec inactive | CHO parental ctr inactive | KCNQ2 patch conf inactive
COc1ccc(NC(=S)N(Cc2ccccn2)Cc2ccccc2Cl)cc1	KCNQ2 inh -7.86 | KCNQ2 block conf inactive | KCNQ1 spec inactive | CHO parental ctr inactive
COc1ccc(/C=C(\NC(=O)c2ccco2)C(=O)N2CCCCC2)cc1	none
Oc1ccccc1N=Nc1nc(-c2ccccc2)c(-c2ccccc2)[nH]1	KCNQ2 inh -6.6 | KCNQ2 block conf inactive | KCNQ1 spec inactive | CHO parental ctr inactive
CCn1c(=O)c(C(=O)NCc2ccc(F)cc2)c(O)c2ccccc21	KCNQ2 inh -6.7 | KCNQ2 block conf inactive | KCNQ1 spec inactive | CHO parental ctr inactive
CCCN(CCC)C(=O)Cc1coc2ccc3ccccc3c12	KCNQ2 inh -7.32 | KCNQ2 block conf inactive | KCNQ1 spec inactive | CHO parental ctr inactive
O=C(NCC(c1ccco1)N1CCc2ccccc2C1)C(=O)Nc1ccccc1F (centres undefined)	KCNQ2 inh -7 | KCNQ2 block conf -26% | KCNQ1 spec inactive | CHO parental ctr inactive | KCNQ2 patch conf inactive
CN(C)CCCNC(=O)c1ccc(-c2nc(-c3ccc(Cl)cc3)cs2)cc1	KCNQ2 inh -11.8 | KCNQ2 block conf -22.0% | KCNQ1 spec inactive | CHO parental ctr inactive | KCNQ2 patch conf inactive
COCCN(C(=O)COC(=O)CCS(=O)(=O)c1ccccc1)c1c(N)n(Cc2ccccc2)c(=O)[nH]c1=O	none (no result: KCNQ2 pot)
CC1(C)CC(=O)C2=C(C1)OC1=C(C(=O)CC(C)(C)C1)C2c1ccc(O)cc1O	none (no result: KCNQ2 pot)
O=C(CN1C(=O)c2ccc([N+](=O)[O-])cc2C1=O)NC1CCCCCC1	none (no result: KCNQ2 pot)
COC(=O)c1cccc(NC(=O)c2cc3sccc3n2C)c1	none (no result: KCNQ2 pot)
COc1ccc(CCC(C)NCc2ccc(Cl)c(Cl)c2)cc1 (centres undefined)	none (no result: KCNQ2 pot)
O=C(CCN1CCc2ccccc2C(c2ccccc2)C1)c1ccc2c(c1)OCCO2 (centres undefined)	none (no result: KCNQ2 pot)
O=C(Nc1ccncc1)Nc1cccc(F)c1	none (no result: KCNQ2 pot)
COc1ccc(N(C(=O)c2snc(C(N)=O)c2N)C(C(=O)NCC2CCCO2)c2ccc(C)o2)cc1OC (centres undefined)	none
Cc1ccc(N=Nc2ccc(O)c3ncccc23)cc1C	none
CC(C)=CCc1cc([C@@H]2CC(=O)c3ccc(O)c(CC=C(C)C)c3O2)ccc1O	KCNQ2 inh -9.02 | KCNQ2 block conf inactive | KCNQ1 spec inactive | CHO parental ctr inactive
COC(=O)C1=C(C)N(Cc2ccccc2)C(=NCCCCO)N[C@H]1c1ccccc1	none (no result: KCNQ2 pot)

Compound activity as filed in PubChem BioAssay.
